Results taken from PubChem BioAssay (NCI).
This is part of a sample that, as a whole, favours compounds with a hit. Of some 83,000 tested, about 20% had one in any assay.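 48-hour exposure, single concentration, 96-well plates; percent growth endpoint where 0 means no net growth. Active: below 10.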 Values without a mark were called inactive. The source made the active and inactive calls.

The compounds below were run on HL-60(TB) leukemia (assay: NCI-60 one-dose screen, 48 h (100 = growth as untreated, 0 = no growth, -100 = all killed)). Settings: 10 µM unless noted.

SMILES | growth
NC(=S)N/N=C\c1nccc2c(C(F)(F)F)cccc12 | -24.8% (active)
CCCC1(c2ccccc2)NC(=O)NC1=O (stereo unspecified) | 144%
CC(=O)c1c[nH]c2ccccc12 | 114%
Cc1nc(S(=O)(=O)c2ccccc2)c(S(=O)(=O)Cc2ccc([N+](=O)[O-])cc2)o1 | 89.9%
CCCCCCCCCCCCCCCCCC[S+](C)CC (stereo unspecified) | 13%
C[N+](C)(C/C=C/c1ccccc1)Cc1ccccc1 | 92.6%
Cn1cc(-c2ccc(-c3cn(C)c4ccc(Cl)cc34)[nH]2)c2cc(Cl)ccc21 | -37.8% (active)
Cc1cccc(NC(=O)CCc2ccc(N3C(N)=NC(N)=NC3(C)C)cc2)c1 | 20.1%
C#C[C@]1(O)CC[C@H]2[C@@H]3CC=C4c5sc(-c6cccc(Br)c6)nc5CC[C@]4(C)[C@H]3CC[C@@]21C | 77.9%
O=c1n(CC2CO2)c(=O)n(CC2CO2)c(=O)n1CC1CO1 (stereo unspecified) | 20.4%
CC1(C)N=C(N)N=C(N)N1c1ccc(S(=O)(=O)Nc2nccs2)cc1 | 101%
Oc1ccccc1/C=N\Nc1ccccc1 | 16.5%
Cc1ccc(-c2csc(NC(=O)CCCCl)n2)cc1 | 109%
CC(=O)Nc1cc(F)cc(C(F)(F)F)c1Cl | 100%
N#CCCCCCn1c2ccccc2c2c3c(c4c5ccccc5n(CCCCCC#N)c4c21)C(=O)N(O)C3=O | 64.3%
Cc1ccc(S(=O)(=O)N(CCC(=O)O)c2ccccc2)cc1 | 92.1%
